Screening results: PubChem BioAssay, several laboratories
A selection: hits, their analogues and other compounds. The true share with any hit is near 1.6%.
eIF4E-4G inh: eIF4E–eIF4G protein interaction inhibitors, primary screen, biochemical, uHTS, TR-FRET, eIF4GI fragment. Eukaryotic translation initiation factor 4E (Mus musculus) + Eukaryotic translation …. TR-FRET eIF4E-eIF4GI(517-606) binding, 2 h. inhibition, % at 21.7 µM. actives 0.37% (n = 220,000). AID 782, 2007;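 active = inhibition above about 30%, limit read from the data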;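 also: 0% = full FRET control wells and 100% = background wells lacking eIF4GI fragment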
PERK inh: block of dimerizer-induced PERK translation repression, primary screen, PERK inhibitor project, CHO PERK-DD cells, SEAP luminescence, HTS; Eukaryotic translation initiation factor 2-alpha kinase 3 (Homo sapiens), Q9NZJ5; CHO PERK-DD fusion, SEAP luminescence translation reporter; AID 1416, 2008; actives 0.17% (n = 220,000); inhibition, % at 5.6 µM;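 active = inhibition above the mean inhibition of all tested compounds plus 3 SD, set separately per screening campaign, cut at about 2.9% in these data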;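 also: PERK kinase domain activated by AP20187 dimerizer at 100 nM; 0% = DMSO with dimerizer and 100% = rapamycin at 8.4 µM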
PABP polyA inh: PABP poly(A) RNA binding inhibitors, primary screen, biochemical, fluorescence polarization, uHTS; Polyadenylate-binding protein 1 (Homo sapiens), P11940; calls only at 35 µM; actives 1% (n = 290,000); AID 2014, 2009;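 also: calls also rest on retests at 20 µM and on dose response follow-up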
Target sequence (P11940 whole entry, looked up): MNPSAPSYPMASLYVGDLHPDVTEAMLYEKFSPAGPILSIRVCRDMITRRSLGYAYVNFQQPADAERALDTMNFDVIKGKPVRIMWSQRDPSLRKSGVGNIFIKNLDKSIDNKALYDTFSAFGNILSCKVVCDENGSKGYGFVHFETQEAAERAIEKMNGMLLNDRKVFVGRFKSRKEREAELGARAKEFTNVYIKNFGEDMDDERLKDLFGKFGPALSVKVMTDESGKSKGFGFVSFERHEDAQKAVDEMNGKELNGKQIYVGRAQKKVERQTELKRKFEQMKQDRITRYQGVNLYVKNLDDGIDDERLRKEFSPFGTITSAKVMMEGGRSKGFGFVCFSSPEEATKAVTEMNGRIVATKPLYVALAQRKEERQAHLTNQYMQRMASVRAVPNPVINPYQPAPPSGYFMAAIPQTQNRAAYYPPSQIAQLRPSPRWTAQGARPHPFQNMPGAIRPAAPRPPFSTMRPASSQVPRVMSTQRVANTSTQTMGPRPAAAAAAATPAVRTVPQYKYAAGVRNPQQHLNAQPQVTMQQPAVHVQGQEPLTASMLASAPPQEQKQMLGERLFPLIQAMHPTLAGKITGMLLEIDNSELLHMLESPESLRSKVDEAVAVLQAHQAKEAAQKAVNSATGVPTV
eIF4H FP inh: human eIF4H binding inhibitors, primary screen, translation initiation inhibitor project, biochemical, uHTS, fluorescence polarization. eIF4H fluorescence polarization binding assay. inhibition, % at 35 µM. actives 0.94% (n = 290,000). AID 2012, 2009;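 also: calls also rest on retests at 20 µM and on dose response follow-up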
PABP1 MLLE inh: inhibitors of PABP1 MLLE–PAM2 peptide binding, primary screen, biochemical, fluorescence polarization, FITC-PAM2, GST-MLLE; inhibition, % at 20 µM; actives 0.36% (n = 360,000); in the data active = inhibition above about 35%, passing the limit was not always enough;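 also: plate controls were DMSO wells with GST-MLLE for no effect and wells lacking GST-MLLE protein for full effect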
* = called active by the depositor; i = inactive; ? = inconclusive; . = no result given; + = active, no number; ! = not active in a repeat; [ ] = remark or other dose. Unless noted, no rule for the calls is given here.

SMILES	eIF4E-4G inh	PERK inh	PABP polyA inh	eIF4H FP inh	PABP1 MLLE inh
CC1(c2nnc(Cc3ccccc3)o2)CC(c2ccccc2[N+](=O)[O-])=NO1 (centres undefined)	.	.	.	.	-130
COC(=O)Nc1ccc(N2CCOCC2)c(S(=O)(=O)N2CCOCC2)c1	.	.	i	-1	5
Cc1cccc(N2CSC3=C(C#N)C(c4ccc(C)o4)CC(=O)N3C2)c1 (centres undefined)	16	0	+	98*	.
CS(=O)(=O)N1Cc2ccccc2CC1C(=O)O (centres undefined)	0	0	+	?	12
CC1=CC(C)(C)[N+](C)(C)c2ccccc21	5	0	+	-8	-98
COc1cc(C(=O)NCC(=O)Nc2c(C)cccc2C)ccc1OCC(=O)N1CCOCC1	.	.	.	.	0
Cc1cc(=O)n(Nc2ccccc2)c(O)c1C#N	.	.	.	.	3
CC1CCN(CC(O)COC2CC(C)CC(C)(C)C2)CC1 (centres undefined)	.	.	.	.	1
CNc1ncnc2c1ncn2[C@H]1CN(Cc2ccccc2)C[C@@H](CO)O1	.	.	.	.	6
COc1ccc(-c2cc(-c3cccs3)c(C#N)c(SCC(=O)NCc3ccco3)n2)cc1	14	-1	i	55*	8
O=C1c2ccccc2C(=O)c2c(/C=C/N3CCCCC3)ccnc21	.	.	.	.	43*
CC1CCCCC12NC(=O)N(CC(=O)Nc1sc3c(c1C(N)=O)CCC3)C2=O (centres undefined)	1	-1	+	78*	-7
CCn1c(N)c(C(=O)NC2CCCCC2)sc1=S	0	-1	i	2	42*
O=C(Nc1cccc2ccccc12)c1ccc(Br)o1	47*	0	i	-3	13
O=C(COc1ccccc1)NC1CCCCCCC1	.	.	i	-17	-7
NC1=Nc2cccc3cccc1c23	0	-1	+	92	-29
CC1=NN(c2ccc(C)cc2)C(=O)/C1=C/c1ccc(-c2cc([N+](=O)[O-])ccc2O)o1	.	.	+	105*	-10
CC(C)n1c(SCC(=O)NC2CC2)nnc1-c1ccco1	.	.	i	-6	1
Cc1cccn2c(=O)c(/C=C(\C#N)S(=O)(=O)c3ccccc3)c(N3CCN(Cc4ccccc4)CC3)nc12	.	.	+	78*	21
COc1cccc(/C=N/NC(=O)c2ccncc2)c1OC(=O)c1ccc(Br)cc1	.	.	?	?	59*
Cc1cc2oc(=O)cc(CN3CCCCC3C)c2cc1C (centres undefined)	.	.	i	7	-21
O=C(CNc1cccc2ccccc12)N/N=C/c1ccc([N+](=O)[O-])o1	3	1	+	85*	10
COc1ccc(/C=N/Nc2nnc(Cc3ccccc3)c(=O)[nH]2)cc1OC	-3	0	+	?	1
CC(=O)c1ccc2c(c1)C1C=CCC1C(c1ccncc1)N2 (centres undefined)	-9	0	i	0	6
CCOc1ccc(S(=O)(=O)Nc2cc(SCC(=O)O)c(O)c3ccccc23)cc1	.	.	i	-5	34
SMILES	eIF4E-4G inh	PERK inh	PABP polyA inh	eIF4H FP inh	PABP1 MLLE inh
CCNc1nc(NC(C)C)nc(Oc2ccc(OCCOc3ccccc3)nn2)n1	57*	0	i	3	4
Cc1ncc2c(c1OC(=O)c1ccccc1)COC(C)(C)OC2	1	0	i	-2	-6
CC(C)C(=O)Nc1ccnc(-c2cccnc2)n1	4	1	i	3	4
CCCCc1c(C)nc2ccccc2c1SCCC(=O)O	6	1	i	9.8*	-2
Cc1cc2oc(=O)cc(-c3cc4ccccc4o3)c2cc1O	.	.	.	.	0
CC(C)c1ccc(C(=O)NCc2ccc(Cl)cc2)cc1	31*[fluorescence artefact?]	1	i	-4	15
Cn1c(N)c(C(=O)COC(=O)c2cc(-c3ccco3)nc3ccccc23)c(=O)n(Cc2ccccc2)c1=O	5	0	i	70	.
CCCCOC(=O)Nc1ccc(S(=O)(=O)Nc2ccc([N+](=O)[O-])cc2)cc1	4	1	+	90	-3
O=c1[nH]c2c(c(=O)[nH]1)OCN(Cc1ccccc1)C2	.	.	.	.	0
CC(C)/C(=N\NS(=O)(=O)c1ccc(Br)cc1)c1cccs1	0	1	i	-6	-9
C#CCN1C(=O)S/C(=C\c2ccc(-c3ccc(C(=O)O)cc3C)o2)C1=O	.	.	+	76*	4
CCOCc1cc(=O)[nH]c(SC)n1	-2	1	i	9	-12
O=C1NC(=S)S/C1=C/c1ccc(N2CCOCC2)o1	-2	1	+	87*	-88
Cc1cc(C(=O)CSc2nnc(N)s2)c(C)n1Cc1cccs1	-1	-1	+	77	17
Cc1c(C(=O)O)sc2nc(SCC(=O)Nc3ccc(S(=O)(=O)NCCCC(=O)O)cc3)[nH]c(=O)c12	2	1	i	1.1*	-1
Cc1cnc(C(=O)NCc2ccc(Cl)cc2Cl)cn1	3	0	+	+	-12
O=C(COc1coc(CN2CCN(c3cccc(Cl)c3)CC2)cc1=O)NC1CCCC1	.	.	.	.	5
Cc1cccc(NC(=O)CCN2CCCCC2)c1	.	.	i	-3	5
c1ccc(Cc2nnc3sc(-c4cccnc4)nn23)cc1	2	0	i	6	32
COc1cc(/C=C2\SC(=S)N(c3cccnc3)C2=O)ccc1O	-6	0	i	71*	-36
Cc1sc2nc(COC(=O)c3ccc(N4CCCC(C)C4)c([N+](=O)[O-])c3)[nH]c(=O)c2c1C (centres undefined)	-2	0	i	-1	-5
COc1ccc(CN2CCN(C(=O)CC(C)C)CC2)c(OC)c1OC	77*	-1	i	13	10
CCC(C)(C)NC(=O)Cc1ccc(Cl)cc1	0	1	i	16	-3
Cc1ccc(C)n1-c1cccc(C(=O)O)c1	25	.	+	91*	.
Cc1ccc(NC(=O)CN2C(=O)S/C(=C/c3ccc(-c4cccc(C(=O)O)c4)o3)C2=O)cc1	43*	0	+	57	-18
